A short description of assay [1]: ACEA_ER_80hr: ACEA Biosciences xCELLigence Real-Time Cell Analysis on Estrogen Receptor Agonism for Proliferation (AID 2282667; active = hit-call score of the fitted dose curve at least 0.9, where 1 is the maximum). The conditions noted are these: T47D proliferation, impedance (xCELLigence), 80 h. The gist of the method: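 Impedance readout (RT-CES) of T47D proliferation at 80 h post-dose; gain of signal vs DMSO baseline. Compounds: 8 conc, 1:4 serial, top 100 uM final, ≤0.5% DMSO; biological duplicate.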

A short description of assay [2]: ATG_CRE_CIS: Attagene CIS-FACTORIAL HepG2 Assay for human cAMP Responsive Element (CRE) binding protein 3 (AID 2282926). As to conditions: HepG2 CRE cis-reporter, Attagene multiplexed mRNA; actives raise or lower the signal. The gist of the method: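 Endogenous CRE-binding activity in HepG2 is reported through a cis-regulated transfected reporter. Following a day of exposure, mRNA levels are determined by reverse transcription PCR and fluorescent fragment analysis; fits run in both directions versus DMSO.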

Assay [3] deals with CCAAT/enhancer-binding protein beta (Homo sapiens) (UniProt P17676). The assay can be described thus: ATG_C_EBP_CIS: Attagene CIS-FACTORIAL HepG2 Assay for human CCAAT/Enhancer Binding Protein (C/EBP) beta (AID 2282927). The conditions noted are these: HepG2 Attagene cis-factorial transcription factor reporter; actives raise or lower the signal. The method in brief:
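Changes in reporter mRNA, rather than exogenous chimeric receptor activity, reflect native C/EBP signalling in transfected HepG2 cells dosed for 24 h; transcripts are detected by RT-PCR and capillary electrophoresis.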

The nature of assay [4]: ATG_CMV_CIS: Attagene CIS-FACTORIAL HepG2 Assay for human CMV (Internal Marker) (AID 2282928).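 Also: endpoint acts as a background internal control marker rather than a target.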 The conditions noted are these: HepG2 CMV promoter reporter, transcription factor profiling; actives raise or lower the signal. The gist of the method: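 After transient transfection of HepG2 with reporter transcription units driven by cis-regulatory promoters, cells receive test chemical for 24 h. Labeled reporter amplicons, digested with HpaI, are sized and quantified by capillary electrophoresis against DMSO.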

The nature of assay [5]: ATG_DR4_LXR_CIS: Attagene CIS-FACTORIAL HepG2 Assay for human Liver X Receptor (LXR), DR4 submotif (AID 2282929). The conditions noted are these: HepG2 Attagene DR4 cis-reporter, mRNA transcription; actives raise or lower the signal. The method in brief: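 The endpoint is DR4-element-driven reporter transcripts after 24 h chemical exposure of transfected HepG2 cells. These were measured via RT-PCR and capillary electrophoresis, and gain or loss of signal was fitted relative to DMSO controls.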

The target of assay [6] is Aryl hydrocarbon receptor (Homo sapiens) (UniProt P35869). The assay can be described thus: ATG_Ahr_CIS: Attagene CIS-FACTORIAL HepG2 Assay for human Aryl Hydrocarbon Receptor (Ahr) (AID 2282930). As to conditions: HepG2 AhR cis-factorial reporter transcription; actives raise or lower the signal. The method in brief: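 HepG2, transient MRTU (cis) transfection, 24 h exposure. RNA → cDNA → PCR → 6-FAM primer extension → HpaI 2 h 37 C → CE. Fit: bidirectional, DMSO baseline.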

Assay [7] in a line: ATG_AP_1_CIS: Attagene CIS-FACTORIAL HepG2 Assay for human Activator Protein 1 (AP-1) (AID 2282931). As to conditions: HepG2 Attagene cis-factorial AP-1 reporter mRNA; actives raise or lower the signal. The method in brief:
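Readout is reporter transcript level from endogenous transcription factor activity, quantified by RT-PCR with fluorescent primer extension and capillary electrophoresis. Transiently transfected HepG2 cells, 24 h exposure. Curves fitted both directions versus DMSO.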

Assay [8] can be described thus: ATG_AP_2_CIS: Attagene CIS-FACTORIAL HepG2 Assay for human Activator Protein 2 (AP-2) (AID 2282932). As to conditions: HepG2 AP-2 cis-reporter, Attagene transcription factor profiling; actives raise or lower the signal. The gist of the method: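 Step one: transient transfection of HepG2 with reporter transcription units. Step two: 24 h chemical exposure. Step three: RNA extraction, RT-PCR, labelled fragment analysis by capillary electrophoresis; DMSO serves as baseline.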

The nature of assay [9]: ATG_BRE_CIS: Attagene CIS-FACTORIAL HepG2 Assay for human Bone Morphogenetic Protein (BMP) Response Element (BRE) (AID 2282933). As to conditions: HepG2 BMP response element reporter, Attagene transcription factor profiling; actives raise or lower the signal. The gist of the method:
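HepG2 cells transiently transfected with multiplexed cis-element reporter units were dosed with chemical for 24 h. Reporter mRNA was measured by RT-PCR with fluorescent labelling, HpaI digestion and capillary electrophoresis; bidirectional fitting relative to DMSO.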

Assay [10] concerns the target Retinoic acid receptor alpha (Homo sapiens) (UniProt P10276). In words: ATG_DR5_RAR_CIS: Attagene CIS-FACTORIAL HepG2 Assay for human Retinoic Acid Receptor Alpha (RARE), DR5 submotif (AID 2282934).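 As to AC50: reporter responds to endogenous RAR alpha beta and gamma in HepG2 not RARA alone.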 As to conditions: HepG2 Attagene cis-factorial RARE DR5 reporter, mRNA; actives raise or lower the signal. The gist of the method:
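HepG2, transient cis-reporter transfection, 24 h exposure. mRNA readout: RT-PCR, FAM label, HpaI cut, capillary electrophoresis. DMSO baseline, gain/loss fitting.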

Assay [11] addresses Transcription factor E2F1 (Homo sapiens) (UniProt Q01094). The assay can be described thus: ATG_E2F_CIS: Attagene CIS-FACTORIAL HepG2 Assay for human E2F Transcription Factor 1 (AID 2282935). As to conditions: HepG2 Attagene cis-reporter, E2F reporter RNA transcripts; actives raise or lower the signal. The gist of the method:
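Total RNA from 24 h-treated, reporter-transfected HepG2 cells undergoes DNase I treatment, oligo(dT) reverse transcription, PCR and 6-FAM primer extension before capillary electrophoresis.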

Assay [12] is described as follows: ATG_E_Box_CIS: Attagene CIS-FACTORIAL HepG2 Assay for human Enhancer Box (E-box) (AID 2282936). As to conditions: HepG2 E-box cis-reporter transcription, actives raise or lower the signal. The method in brief:
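DMSO served as negative control and baseline for bidirectional fitting. Human hepatoma HepG2 cells, transiently transfected with cis-reporter constructs, were dosed 24 h; reporter mRNA read by RT-PCR and capillary electrophoresis.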

Assay [13] can be described thus: ATG_M_61_CIS: Attagene CIS-FACTORIAL HepG2 Assay for M61 Transcription Factor (Internal Marker) (AID 2282937). The conditions noted are these: HepG2 Attagene CIS-FACTORIAL M61 internal marker reporter; actives raise or lower the signal. The method in brief:
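Readout is reporter mRNA by RT-PCR, fluorescent primer extension and capillary electrophoresis, with gain or loss fitted relative to DMSO. Transfected HepG2 cells carrying endogenous-TF-driven cis reporters were exposed to chemicals for 24 hours.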

Assay [14] is described as follows: ATG_EGR_CIS: Attagene CIS-FACTORIAL HepG2 Assay for human Early Growth Response 1 (EGR1) (AID 2282938). As to conditions: HepG2 Attagene CIS-FACTORIAL EGR reporter mRNA; actives raise or lower the signal. The method in brief: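 After 24 h compound exposure, RNA from reporter-transfected HepG2 cells was reverse-transcribed, PCR-amplified, fluorescently labelled and resolved by capillary electrophoresis. EGR1 reporter transcript changes, up or down, were fitted against DMSO, reflecting endogenous transcription-factor activity.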

Assay [15] is described as follows: ATG_M_19_CIS: Attagene CIS-FACTORIAL HepG2 Assay for M19 Transcription Factor (Internal Marker) (AID 2282939). As to conditions: HepG2 Attagene CIS-FACTORIAL M19 internal marker reporter; actives raise or lower the signal. The method in brief:
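HepG2 cells transiently transfected with cis-regulated multiple reporter transcription units were dosed for 24 h; reporter mRNA was quantified by RT-PCR, 6-FAM primer-extension labelling, HpaI digestion and capillary electrophoresis, with bidirectional fitting against DMSO baseline.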

A short description of assay [16]: ATG_ERE_CIS: Attagene CIS-FACTORIAL HepG2 Assay for Estrogen Response Element (ERE) (AID 2282940). The conditions noted are these: HepG2 ERE cis-reporter, Attagene RNA transcript; actives raise or lower the signal. The gist of the method:
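HepG2 cells transiently transfected with cis-promoter-driven multiplexed reporter transcription units report endogenous TF activity. After 24 h compound exposure, reporter mRNA is quantified by RT-PCR with capillary electrophoresis fluorescence; bidirectional fitting versus DMSO baseline.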

Assay [17] is described as follows: ATG_Ets_CIS: Attagene CIS-FACTORIAL HepG2 Assay for human Erythroblast Transformation Specific (ETS) (AID 2282941). The conditions noted are these: HepG2 ETS cis-reporter transcription, actives raise or lower the signal. The method in brief: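 Human HepG2 hepatoma cells were transiently transfected with promoter-driven reporter constructs and treated for 24 hours. Reporter transcripts were quantified by RT-PCR with fluorescent primer extension; bidirectional curve fitting used DMSO as reference.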

Assay [18] concerns the target Hepatocyte nuclear factor 3-beta (Homo sapiens) (UniProt Q9Y261). In words: ATG_FoxA2_CIS: Attagene CIS-FACTORIAL HepG2 Assay for human Forkhead box A2 (FOXA2) (AID 2282942). As to conditions: HepG2 cis-reporter transcription factor activity, 24 h; actives raise or lower the signal. The method in brief:
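Endogenous transcription factor activity is captured via cis-element-driven reporter transcripts in transfected HepG2. Total RNA taken at 24 h post-dosing; labelled RT-PCR products resolved by capillary electrophoresis. Gain or loss fitted versus DMSO.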

Assay [19] can be described thus: ATG_FoxO_CIS: Attagene CIS-FACTORIAL HepG2 Assay for human Forkhead box O (FoxO) (AID 2282943). As to conditions: HepG2 Attagene cis-reporter, FoxO element, mRNA; actives raise or lower the signal. The gist of the method: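 Human hepatoma HepG2 cells carry transiently introduced reporter transcription units controlled by cis promoter elements. Chemical treatment lasted 24 h, and mRNA signal was compared with DMSO.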

Assay [20] can be described thus: ATG_GATA_CIS: Attagene CIS-FACTORIAL HepG2 Assay for human GATA Binding Protein (AID 2282944). The conditions noted are these: HepG2 GATA cis-element reporter, Attagene multiplex mRNA; actives raise or lower the signal. The gist of the method:
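HepG2 cells transiently transfected with multiplexed cis-element reporter units reflecting endogenous transcription factor activity; reporter mRNA measured after 24 h dosing by RT-PCR, 6-FAM labeling, HpaI digestion and capillary electrophoresis. Bidirectional fitting versus DMSO baseline.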

Structures are written as SMILES. Records with an inconclusive call do not appear. Activity calls are given as the source filed them. The calls were made as follows, unless noted: active = hit-call score of the fitted dose curve at least 0.9, where 1 is the maximum; inactive = score below 0.9.

Among the data in PubChem BioAssay (EPA / NIEHS) are AC50 and outcome values, retold here.

Sequence of Hepatocyte nuclear factor 3-beta (Homo sapiens) (Q9Y261 whole entry, looked up): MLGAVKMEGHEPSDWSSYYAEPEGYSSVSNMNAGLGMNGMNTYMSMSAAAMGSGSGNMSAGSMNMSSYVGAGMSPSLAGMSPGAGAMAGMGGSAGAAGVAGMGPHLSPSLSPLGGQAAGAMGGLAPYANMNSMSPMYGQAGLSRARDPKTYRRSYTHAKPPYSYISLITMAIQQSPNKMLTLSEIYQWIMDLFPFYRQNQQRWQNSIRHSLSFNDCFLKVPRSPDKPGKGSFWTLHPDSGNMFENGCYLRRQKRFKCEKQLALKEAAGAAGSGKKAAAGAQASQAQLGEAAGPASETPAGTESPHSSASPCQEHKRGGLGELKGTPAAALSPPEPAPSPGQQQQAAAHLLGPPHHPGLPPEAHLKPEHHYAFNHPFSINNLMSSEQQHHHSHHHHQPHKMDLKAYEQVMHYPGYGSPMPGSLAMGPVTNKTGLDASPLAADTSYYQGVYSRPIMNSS
Sequence of Retinoic acid receptor alpha (Homo sapiens) (P10276 whole entry, looked up): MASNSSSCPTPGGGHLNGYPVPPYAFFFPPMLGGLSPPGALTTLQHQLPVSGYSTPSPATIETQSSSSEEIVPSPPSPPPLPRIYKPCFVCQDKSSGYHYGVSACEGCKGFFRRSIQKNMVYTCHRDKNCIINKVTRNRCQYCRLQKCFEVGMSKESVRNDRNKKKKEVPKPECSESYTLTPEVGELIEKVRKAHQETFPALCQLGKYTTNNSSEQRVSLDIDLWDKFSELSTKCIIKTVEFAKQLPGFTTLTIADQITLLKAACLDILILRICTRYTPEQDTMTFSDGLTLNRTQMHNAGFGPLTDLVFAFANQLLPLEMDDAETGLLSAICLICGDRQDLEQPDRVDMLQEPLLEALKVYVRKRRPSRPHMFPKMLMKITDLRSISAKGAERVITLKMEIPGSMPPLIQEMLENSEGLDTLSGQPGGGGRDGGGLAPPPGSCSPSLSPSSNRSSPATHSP
Sequence of CCAAT/enhancer-binding protein beta (Homo sapiens) (P17676 whole entry, looked up): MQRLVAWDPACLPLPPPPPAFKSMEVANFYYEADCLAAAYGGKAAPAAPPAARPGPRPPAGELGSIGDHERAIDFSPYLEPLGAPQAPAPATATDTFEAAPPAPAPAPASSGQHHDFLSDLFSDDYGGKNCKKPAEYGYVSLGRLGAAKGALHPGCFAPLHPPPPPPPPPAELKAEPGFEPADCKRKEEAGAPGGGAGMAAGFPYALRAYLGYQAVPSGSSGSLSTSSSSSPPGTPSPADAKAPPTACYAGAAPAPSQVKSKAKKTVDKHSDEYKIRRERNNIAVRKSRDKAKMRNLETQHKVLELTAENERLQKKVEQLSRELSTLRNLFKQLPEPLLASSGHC
Sequence of Aryl hydrocarbon receptor (Homo sapiens) (P35869 whole entry, looked up): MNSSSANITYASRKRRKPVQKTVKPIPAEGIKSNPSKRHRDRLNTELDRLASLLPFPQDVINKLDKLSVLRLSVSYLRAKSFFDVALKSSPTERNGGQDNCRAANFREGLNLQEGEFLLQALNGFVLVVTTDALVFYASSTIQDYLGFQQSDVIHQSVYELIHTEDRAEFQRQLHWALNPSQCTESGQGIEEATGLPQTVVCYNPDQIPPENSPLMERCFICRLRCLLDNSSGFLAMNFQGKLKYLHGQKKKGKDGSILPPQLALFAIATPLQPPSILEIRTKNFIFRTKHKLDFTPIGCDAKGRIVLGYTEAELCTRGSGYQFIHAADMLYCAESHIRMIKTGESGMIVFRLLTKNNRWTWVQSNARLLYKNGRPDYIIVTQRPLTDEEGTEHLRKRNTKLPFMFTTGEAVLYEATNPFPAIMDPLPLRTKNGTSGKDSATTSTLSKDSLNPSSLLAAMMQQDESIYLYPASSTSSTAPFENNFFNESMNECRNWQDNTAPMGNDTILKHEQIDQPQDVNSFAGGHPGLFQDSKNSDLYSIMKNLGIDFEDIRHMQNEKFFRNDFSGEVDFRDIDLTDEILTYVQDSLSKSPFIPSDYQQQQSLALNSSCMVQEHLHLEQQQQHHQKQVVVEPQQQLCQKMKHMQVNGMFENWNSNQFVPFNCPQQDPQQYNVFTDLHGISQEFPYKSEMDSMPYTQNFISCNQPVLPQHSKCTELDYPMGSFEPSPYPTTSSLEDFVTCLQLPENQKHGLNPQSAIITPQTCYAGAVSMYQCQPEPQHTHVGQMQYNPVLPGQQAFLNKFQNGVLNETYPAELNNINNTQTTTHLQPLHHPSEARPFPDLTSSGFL
Sequence of Transcription factor E2F1 (Homo sapiens) (Q01094 whole entry, looked up): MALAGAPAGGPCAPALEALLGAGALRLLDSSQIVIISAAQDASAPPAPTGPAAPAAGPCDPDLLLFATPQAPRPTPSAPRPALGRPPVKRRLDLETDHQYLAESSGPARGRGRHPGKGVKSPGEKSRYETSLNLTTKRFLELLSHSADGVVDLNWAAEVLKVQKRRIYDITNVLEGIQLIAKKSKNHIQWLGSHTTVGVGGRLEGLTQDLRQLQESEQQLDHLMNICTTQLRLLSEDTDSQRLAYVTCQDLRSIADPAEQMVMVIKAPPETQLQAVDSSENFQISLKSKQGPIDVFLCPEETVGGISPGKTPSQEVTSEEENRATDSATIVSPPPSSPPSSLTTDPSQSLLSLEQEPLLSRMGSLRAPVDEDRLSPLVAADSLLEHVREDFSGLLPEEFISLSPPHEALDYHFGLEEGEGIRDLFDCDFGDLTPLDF

As for `CCCCCCCCCCCCCCCCC`, the AC50 is 10.5 µM (active) in assay [1] and 25.6 µM (active) in assay [16]. For the same compound, the result in assay [2], in assay [3], in [4], in assay [5], in [6] and in assay [7] was inactive. Further, the call in assay [8], in [9], in [10], in assay [11], in [12] and in [13] was inactive. Further, the result in assay [14], in assay [15], in assay [17], in [18], in assay [19] and in assay [20] was inactive.

`C=CC(=O)OCC(F)(F)C(F)(F)C(F)(F)C(F)(F)C(F)(F)C(F)(F)C(F)(F)C(F)F`: the call in assay [1], in assay [2], in assay [3], in [4], in assay [6] and in assay [7] was inactive. Further, the compound was called inactive in [8], in assay [9], in [11], in assay [12], in assay [13] and in assay [14]. Moreover, the compound was called inactive in [15], in assay [17], in assay [18], in [19] and in assay [20]. The figures for the AC50 in assay [5], in assay [10] and in assay [16] were 232 µM (active), 36.9 µM (active) and 5.14 µM (active), respectively.

As for `CC(=O)CCC(C)C`, the outcome in [1], in assay [2], in assay [3], in assay [4], in [5] and in assay [6] was inactive. Also, the compound was classed as inactive in assay [7], in [8], in assay [9], in assay [10], in [11] and in [12]. The call in assay [13], in [14], in [15], in [16], in assay [17] and in [18] was inactive. Also, the result in assay [19] and in [20] was inactive.

As for `O=C1C=CC(=O)N1c1ccc(Cc2ccc(N3C(=O)C=CC3=O)cc2)cc1`, the call in assay [1], in assay [3], in assay [4], in [6], in [7] and in assay [8] was inactive. The outcome in assay [11], in [13], in assay [15], in [16], in assay [17] and in [18] was inactive. The compound was called inactive in assay [19] and in [20]. Besides, the concentration at half-maximal activity (AC50) in assay [2] is 33.4 µM (active); in assay [5] it was 22.7 µM (active); in assay [9], 51.2 µM (active); in assay [10], 59.4 µM (active); in [12] it was 44.9 µM (active); in assay [14], 21.4 µM (active).

Usually AC50 stands for the midpoint of the concentration-response curve, whichever way the signal moves.
